# HT1080-NT tox – kills 2HG-producing HT-1080-NT fibrosarcoma cells; HT-1080-NT fibrosarcoma viability, CellTiter-Glo ATP luminescence, 48 h; Potency, µM (doses to about 46.1 µM), actives largely listed as cytotoxic; 1.6% of 360,000 active; AID 686970;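 note: NT is the 2HG producing partner of a matched IDH1 knockdown line; nearly all actives have a fitted effect of over 55% in size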
#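 Viability by CellTiter-Glo luminescence after 48 h compound exposure at 37C of HT-1080-NT cells (750/well, RPMI, 5% FBS). % activity scaled between DMSO wells and medium-only wells, then curve-fitted and categorized by curve class.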
# ATXN2 expr inh – inhibitors of ATXN2 expression. HEK-293 ATXN2-luciferase reporter, luminescence, 24 h. Potency, µM (doses to about 57 µM), usual class: inhibitors. 0.72% of 360,000 active. AID 1745845; note: nearly all actives have a fitted effect of over 55% in size
#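 qHTS (up to 57 uM final) was run with 24 h compound exposure of reporter cells at 37 °C. Each well was multiplexed: SteadyGlo luminescence measured ATXN2-luciferase expression after a fluorogenic Gly-Phe-AFC viability readout (25 uM final).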
# HepG2 tox – kills HepG2 cells in TGF-b inhibitor counter-screen | 0.76% of 410,000 active | Potency, µM (titrated, usually from 46.1 µM), actives largely listed as cytotoxic | HepG2 CAGA-GFP viability, ATP luminescence, 18 h
#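 CellTiter-Glo luminescence gave cytotoxicity after 18 hours at 37 degrees C. The cells were HepG2 CAGA-GFP in 1% FBS DMEM, stimulated with 500 pg/mL TGF-beta after compound addition. %Activity was normalised to no-cell wells (complete cell-killing) and DMSO (no toxicity), and curves were fitted and classified.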
# ATXN viability – reduces viability in counter-screen for ATXN expression inhibitors | Potency, µM (series often up to 56.7 µM), usual class: cytotoxic | S2 cells (HEK-293 line with an ATXN2-luciferase reporter) viability, CellTiter-Fluor protease fluorescence, 24 h | 0.49% of 400,000 active; note: nearly all actives have a fitted effect of over 40% in size
# TGFb SMAD3 inh – inhibitors of TGF-b signaling; HepG2 CAGA-GFP TGF-b/SMAD3 reporter, GFP fluorescence, 18 h; TGF-beta stimulated, 500 pg/mL final; Potency, µM (doses to about 46.1 µM), most hits filed as inhibitors; 1.2% of 410,000 active; note: nearly all actives have a fitted effect of over 65% in size
#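 HEPG2 CAGA-GFP cells (1000/well, DMEM with 1% FBS) were pre-incubated 2 h at 37 degrees C, given compound by pin tool, then stimulated with TGF-beta at 500 pg/mL final for 18 h before per-cell GFP fluorescence imaging.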
# HT1080 IDH1KD tx – HT-1080 IDH1 knockdown cell toxicity (counter line); 2% of 360,000 active; HT-1080 IDH1 knockdown viability, ATP luminescence, 48 h; Potency, µM (top dose mostly 46.1 µM), most hits filed as cytotoxic
#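 Assay cells: HT-1080 with IDH1 knockdown, 750 per well, RPMI/5% FBS. Exposure: 48 h at 37 °C following 2 h pre-incubation. Read: CellTiter-Glo luminescence; fitted concentration-response, curve class assigned.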
# Numbers stand for hits; - = inactive; ? = inconclusive; . = no result shown; ! = a repeat was not active; [ ] = another dose, or the depositor's remark. A selection: hits, their analogues and other compounds. The true share with any hit is near 3.8%. Calls come from the whole dose curve; as a rule, active = well fitted curve in the direction sought with a large enough effect; inconclusive = small, poorly fitted or top-dose-only effect, or another doubt; inactive = no such curve, though single readings can be large; an effect the other way counts as inactive or inconclusive.
SMILES,HT1080-NT tox,ATXN2 expr inh,HepG2 tox,ATXN viability,TGFb SMAD3 inh,HT1080 IDH1KD tx
CC(C)N1CCc2c(sc(NC(=O)c3ccc(C(=O)c4ccccc4)cc3)c2C(N)=O)C1,21µM,?,-,?,?,18µM
COc1ccc(NS(=O)(=O)c2ccc(C(=O)N3CCCCCC3)cc2)cc1,18µM,?,-,?,?,-
CN(C)CC1CCC/C(=C\c2ccc(OC(=O)c3ccc(Cl)cc3)cc2)C1=O (stereo not given),?,-,-,23.8µM,?,2.91µM
CCOC(=O)c1ccc(N2CCOCC2)c(NC(=O)c2c(-c3ccccc3)noc2C)c1,1.8µM,-,-,-,-,2.1µM
O=C(Nc1nc(=O)c2ccccc2s1)c1ccc(F)cc1,16µM,-,-,-,?,1.4µM
COc1cc2nc(Cl)nc(NC3CCN(Cc4ccccc4)CC3)c2cc1OC,-,.,.,.,.,-
CCn1c(-c2ccccc2F)nc2cc(NC(C)=O)cc(C(=O)N3CCCCC3c3nccn3C)c21 (stereo not given),.,.,.,-,.,.
COc1cccc(CN2CCC(c3nnc(SCC4CCCO4)n3C)CC2)c1O (stereo not given),.,.,.,-,.,.
CC[N+]1(C)CCC(O)(c2ccc(OC)cc2)C(C(=O)c2ccc(OC)cc2)C1 (stereo not given),?,?,-,?,?,4.6µM
COc1cc(=O)n2c(c1C(=O)NCc1ccco1)CCN(Cc1cccc(C)n1)CC2,.,.,.,-,.,.
C[C@@]1(c2cc(-c3cncnc3)c(F)cc2F)CCSC(N)=N1,.,-,.,.,.,.
Cc1noc(C)c1CSc1nnc2n(-c3ccccc3)c(=O)c3ccccc3n12,-,-,-,-,-,-
CCOC(=O)c1sc2ccccc2c1S(=O)(=O)Nc1c(C)cccc1C,.,-,-,?,?,.
O=C(N/N=C/c1ccc2c(c1)OCO2)c1cccc(NC(=O)c2ccccc2Cl)c1,12µM,-,-,?,-,8.2µM
O=S1(=O)c2ccc(Br)cc2OC(COCc2ccccc2)CN1Cc1ccccc1 (stereo not given),-,-,-,-,-,-
CN(CCC#N)C(=O)COC(=O)c1ccccc1C(=O)c1ccc(Cl)c([N+](=O)[O-])c1,10µM,-[11.3 µM],-,.,-,16µM
Nc1ncnc2c1c(-c1cccc(OCc3ccccc3)c1)cn2C1CC(CN2CCCC2)C1 (stereo not given),.,31µM,.,.,.,.
Cc1[nH]c2ccccc2c1CN1CCC(Cc2ccccc2)CC1,?,-,-,-,?,23µM
O=C(c1ccc2c(=O)n(CCc3ccccc3)c(=O)[nH]c2c1)N1CCN(c2ccc(Cl)cc2)CC1,.,-,-,?,4.47µM,.
Nc1nc(CCl)nc(N(c2ccccc2)c2ccccc2)n1,?,-,-,?,?,2.91µM
Cc1ccc2nc(-c3ccc(NC(=S)NC(=O)C(C)C)cc3)sc2c1,2.82µM,-,-,-,-,1.58µM
CCc1ccc(C(=O)c2cn(CC(=O)Nc3ccc4c(c3)OCO4)c3ccc(OC)cc3c2=O)cc1,.,-,-,?,-,.
COc1ccc2nc(SCC(=O)N3CC(=O)Nc4ccccc43)c(C#N)cc2c1,?,?,-,-,-,?
O=[N+]([O-])c1ccc(O)c(N=Cc2sc3ccccc3c2O)c1,-,?,-,28µM,-,?
CN(Cc1cnc2nc(N)nc(N)c2n1)c1ccc(C(=O)NC(CCC(=O)O)C(=O)O)cc1 (stereo not given),0.231µM,?,0.282µM,-,-,0.0065µM
SMILES,HT1080-NT tox,ATXN2 expr inh,HepG2 tox,ATXN viability,TGFb SMAD3 inh,HT1080 IDH1KD tx
Cc1cc(C2=NNC(=NC3CC3)SC2)c(C)n1-c1ccccc1F,?,0.28µM,-,-,?,?
Cc1nc(Nc2ccccc2)sc1C,-,-,-,-,-,-
O=C(c1ccccc1)c1c2c(cc3sc4ccccc4[n+]13)-c1cccc3cccc-2c13,?,?,-,10µM,-,?
COc1ccccc1N1CCN(c2nc(C)nc3c2oc2ccccc23)CC1,1.1µM,35µM,-,?,?,1.3µM
Cc1ccc(CN2CCOc3ccc(CN4CCC(O)(c5cccnc5)CC4)cc3C2)cc1C,.,.,.,-,.,.
COc1ccc(C2CC(c3c(O)cc(C)oc3=O)=NCCS2)c(OC)c1 (stereo not given),1.3µM,-,-,?,?,1.3µM
Cc1ccc(SCCC(=O)N/N=C/c2ccccc2O)cc1,-,25µM,-,-,-,?
COc1ccc(-c2cc(N)n(S(=O)(=O)c3ccc(C)cc3)n2)c(OC)c1,-,-,-,-,-,-
COCCNc1nc(NCc2cc(-c3ccc(OC)cc3)no2)c2sccc2n1,?,-,-,?,?,13µM
CC(=O)N[C@@H]1[C@H](O[C@@H]2c3ccc(c(Cl)c3)Oc3cc4cc(c3O[C@H]3O[C@H](CO)[C@@H](O)[C@H](O)[C@H]3NC(=O)CCCCCCCC(C)C)Oc3ccc(cc3Cl)C[C@H]3NC(=O)[C@H](N)c5ccc(O)c(c5)Oc5cc(O)cc(c5)[C@H](NC3=O)C(=O)N[C@H]4C(=O)N[C@H]3C(=O)N[C@@H]2C(=O)N[C@@H](C(=O)O)c2cc(O)cc(O[C@H]4O[C@H](CO)[C@@H](O)[C@H](O)[C@H]4O)c2-c2cc3ccc2O)O[C@H](CO)[C@@H](O)[C@@H]1O,.,-,.,.,.,.
Cc1nc2ccc(Cl)cc2c(-c2ccccc2)c1C(=O)N(C)C,-,-,-,-,-,-
Cn1ncc2c(O/N=C(\N)c3ccc(C(C)(C)C)cc3)ncnc21,18.4µM,?,-,.,?,6.51µM
Cc1cc(Cl)c(OCCOCCN2CCCCC2)c(Br)c1,-,-,-,-,-,-
COc1ccccc1-c1ccnc(-n2ncc(C(=O)N3CCN(C4CCCC4)CC3)c2-c2ccco2)n1,.,.,.,-,.,.
O=C(Nc1nc2cc(Cl)ccc2s1)C1CCCN(S(=O)(=O)c2cccc3cccnc23)C1 (stereo not given),-,18µM,-,?,?,?
Cc1ccccc1Cn1c(SCc2ccc(C(=O)N3CCCCC3)cc2)nc2ccncc21,.,-,-,-,12.6µM,.
CCn1c(-c2ccccc2F)nc2cc(C(=O)NC(c3ccccn3)C(F)(F)F)cc(NC(C)=O)c21 (stereo not given),.,.,.,-,.,.
O=C(CCl)NCc1cc(-c2ccc(Cl)cc2)no1,11.6µM,?,-,?,?,9.2µM
Cc1ccc(-n2c(SCc3ccccc3C)nc3[nH]ncc3c2=O)cc1C,.,?,-,?,?,.
COc1ccc(C(=O)N2CCN(c3cccc(Cl)c3)CC2)c(OC)c1,15µM,-,-,-,-,?
Nc1cc(N2CCCC2)c(Cl)cc1[N+](=O)[O-],-,-,-,-,-,-
Cc1cccc(CNC(=O)c2cccc(NC(=O)N3CCSc4ncccc43)c2)c1,.,.,-,.,-,.
CN1CCCC1CCOC(C)(c1ccccc1)c1ccc(Cl)cc1 (stereo not given),16µM,32µM,11µM,20µM,?,?

# Assay outcomes (PubChem)
